Source: PubChem BioAssay (Tox21)
“And” between values parts separate entries of the source, which are not always exact repeats. Identical values can stand only once. Inconclusive results are not listed. The source made the active and inactive calls. Unless noted, calls come from the whole dose curve; as a rule, active = well fitted curve in the direction sought with a large enough effect in the repeat runs; inconclusive = weak or mixed curves; inactive = no such curve, though single readings can be large; an effect the other way counts as inactive or inconclusive.

Assays:
[1] = qHTS assay to identify small molecule agonists of the NFkB signaling pathway (AID 1159509; active = well fitted curve in the direction sought with a large enough effect in the signal ratio in the repeat runs, not every such curve was filed as active; the % refers to the signal ratio; note: series mostly up to about 61 µM)
Method in brief: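 Beta-lactamase reporter assay run in quantitative high-throughput format on an NF-kB-responsive ME-180 line, with 5 hr compound treatment and a FRET-based blue/green fluorescence readout.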

[2] = qHTS assay to identify small molecule agonists of the NFkB signaling pathway - cell viability counter screen (AID 1159515; calls by dose curve; note: series mostly up to about 61 µM; nearly all actives have a fitted effect of over 55% in size)
Method in brief: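 Plate 2,000 NFkB-bla ME-180 cells/well; incubate overnight. Add compounds, 5 hr at 37 C. Add FRET substrate, 1.5 hr RT. Add CellTiter-Glo, 30 min RT; read luminescence.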

[3] = qHTS assay to identify small molecule agonists of the endoplasmic reticulum stress response signaling pathway (AID 1159516; active = well fitted activation curve with a large enough effect in the signal ratio in the repeat runs, not every such curve was filed as active; the % refers to the signal ratio)
Method in brief: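 Beta-lactamase expression from the ER stress response element in HeLa reporter cells is quantified with the LiveBLAzer B/G FRET substrate, read at 405 nm excitation after 2 hr at room temperature, following 5 hr compound treatment at 37 C.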

[4] = qHTS assay to identify small molecule agonists of the endoplasmic reticulum stress response signaling pathway - cell viability counter screen (AID 1159517; calls by dose curve; note: series mostly up to about 61 µM; nearly all actives have a fitted effect of over 50% in size)
Method in brief: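 Cytotoxicity of test compounds toward ESRE-bla HeLa cells was assessed after 5 hr exposure. The luminescent CellTiter-Glo signal was measured 30 min after reagent addition.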

[5] = qHTS assay to identify small molecule antagonists of the retinoid-related orphan receptor gamma (ROR-gamma) signaling pathway - cell viability counter screen (AID 1159520); note: nearly all actives have a fitted effect of over 50% in size
Method in brief: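 Tet-on ROR gamma CHO cells (1,000/well) were plated 4 hr, given compounds in DMSO for 2 hr at 37 C, then induced with 1 uM final doxycycline for 16 hr. Viability was read as ATP by CellTiter-Glo luminescence after 30 min.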

[6] = target: Nuclear receptor ROR-gamma (Homo sapiens) (UniProt P51449); assay: qHTS assay to identify small molecule antagonists of the retinoid-related orphan receptor gamma (ROR-gamma) signaling pathway (AID 1159521; note: nearly all actives have a fitted effect of over 50% in size; note: potency is the fitted concentration of half-maximal effect)
Method in brief: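 RORγ antagonism is scored from reduced reporter luminescence in Tet-on CHO cells. Induction used 1 uM final doxycycline hyclate for 16 h at 37 C, following a 2 h compound exposure.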

[7] = qHTS assay to identify small molecule agonists of the AP-1 signaling pathway - cell viability counter screen (AID 1159525; calls by dose curve; note: nearly all actives have a fitted effect of over 55% in size)
Method in brief: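 Each titration point was normalised to DMSO and tetra n-octyl ammonium bromide controls. The read was Cell Titer Glo luminescence after 30 min at RT, following 5 h compound exposure of ME-180 AP-1-bla cells at 37 °C.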

[8] = qHTS assay to identify small molecule agonists of the AP-1 signaling pathway (AID 1159526; calls by dose curve)
[9] = target: Retinoic acid receptor RXR-alpha (Homo sapiens) (UniProt P19793); assay: qHTS assay to identify small molecule agonists of the RXR signaling pathway (AID 1159527; calls by dose curve; note: nearly all actives have a fitted effect of over 35% in size)
Method in brief: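 qHTS of the Tox21 10K library in GeneBLAzer RXR-alpha HEK 293T cells carrying a beta-lactamase reporter […]; 16 hr treatment, 9-cis retinoic acid as agonist control, FRET read-out.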

[10] = qHTS assay to identify small molecule agonists of the RXR signaling pathway - cell viability counter screen (AID 1159529); note: series mostly up to about 77 µM; nearly all actives have a fitted effect of over 50% in size
Method in brief: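 Cell viability is measured by CellTiter-Glo luminescence, 30 min at room temperature, in wells already read for beta-lactamase. Engineered HEK 293T cells (RXR-alpha-UAS-bla) are dosed 16 hr at 37 C. Tetraoctyl ammonium bromide serves as positive control.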

[11] = qHTS assay to identify small molecule antagonists of the retinoic acid receptor (RAR) signaling pathway (AID 1159552; note: nearly all actives have a fitted effect of over 50% in size; note: potency is the fitted concentration of half-maximal effect)
Method in brief: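 Quantitative HTS in C3RL4 RARE-luciferase reporter cells. Compounds were added with 1 uM (final) retinol; luminescence was read after 6 hr.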

[12] = qHTS assay to identify small molecule agonists of the retinoic acid receptor (RAR) signaling pathway (AID 1159553)
Method in brief: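 Compounds dissolved in DMSO were pinned onto C3RL4 cells seeded the previous day, and plates were held 6 hr at 37 C. RARE-driven luciferase output was then read by luminescence.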

[13] = qHTS assay to identify small molecule antagonists of the estrogen related receptor (ERR) signaling pathway from Tox21 library - cell viability counter screen (AID 1224834); note: nearly all actives have a fitted effect of over 30% in size
Method in brief: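 In this quantitative HTS format, ERR cells receive compounds in DMSO and are incubated for 17.5 h at 37 C. Live-cell protease activity is then detected with CellTiter-Fluor.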

[14] = qHTS assay to identify small molecule antagonists of the retinoid acid receptor (RAR) signaling pathway - cell viability counter screen (AID 1159551); note: nearly all actives have a fitted effect of over 35% in size
Method in brief: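 Viability of C3RL4 cells is quantified from ATP by luminescence after 6 h treatment at 37 C with compounds and 1 uM retinol.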

[15] = qHTS assay to identify small molecule antagonists of the estrogen related receptor (ERR) signaling pathway - cell viability counter screen (AID 1224818);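 note: series mostly up to about 46 µM; viability measured after 17.5 h of compound exposure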
Method in brief: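 Cytotoxicity check run alongside the ERR antagonist screen: cells exposed to test compounds 17.5 h at 37 C, viability taken as CellTiter-Fluor fluorescence intensity.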

[16] = qHTS assay to identify small molecule antagonists of the estrogen related receptor (ERR) signaling pathway (AID 1224819)
Method in brief: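 ERR reporter cells were plated at 2,000 cells/well and left 6 h at 37 C/5% CO2 before pin-tool transfer of compounds in DMSO. After 18 h at 37 C, One-Glo was added and luminescence was read 30 min later at room temperature.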

[17] = qHTS assay to identify small molecule agonists of the estrogen related receptor (ERR) signaling pathway (AID 1224820)
Method in brief: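 Following a 6 h settling period, 2,000 ERR cells per well receive DMSO-dissolved compounds by pin tool and incubate 18 h at 37 C; agonist activity is scored from One-Glo luminescence read 30 min post-addition.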

[18] = test system: estrogen-related receptor alpha (ERRalpha) with PGC-1alpha coactivator, human; assay: qHTS assay to identify small molecule antagonists of the estrogen related receptor signaling pathway with the pleiotropic PPARgamma coactivator (PGC) (AID 1224821; calls by dose curve)
Method in brief: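 Screening used NTP's PGC/ERR cells, dosed via pin tool with compound in DMSO alongside positive and negative controls. After 18 h at 37 C, One-Glo reagent sat 30 min at room temperature before luminescence detection.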

[19] = qHTS assay to identify small molecule agonists of the estrogen related receptor signaling pathway with the pleiotropic PPARgamma coactivator (PGC) (AID 1224823)
Method in brief: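 In this quantitative high-throughput screen, an 18 h, 37 C treatment of PGC/ERR cells with compounds in DMSO preceded a One-Glo luminescence read taken after 30 min at room temperature.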

Measured: Potency

Retinoic acid receptor RXR-alpha (Homo sapiens), sequence (P19793 whole entry, looked up): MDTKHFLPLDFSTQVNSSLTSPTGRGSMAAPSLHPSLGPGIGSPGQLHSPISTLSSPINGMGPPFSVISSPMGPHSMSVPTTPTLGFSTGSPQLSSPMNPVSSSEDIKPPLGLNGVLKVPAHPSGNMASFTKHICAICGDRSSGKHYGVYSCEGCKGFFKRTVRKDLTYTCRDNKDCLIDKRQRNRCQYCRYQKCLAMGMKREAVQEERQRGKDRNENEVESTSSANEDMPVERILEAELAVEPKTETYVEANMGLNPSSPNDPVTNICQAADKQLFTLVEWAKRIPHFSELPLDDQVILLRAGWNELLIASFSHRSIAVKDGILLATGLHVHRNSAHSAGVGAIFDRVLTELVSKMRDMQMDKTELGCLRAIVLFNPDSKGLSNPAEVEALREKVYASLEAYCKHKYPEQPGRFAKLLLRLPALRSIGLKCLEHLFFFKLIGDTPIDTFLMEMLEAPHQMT

C=C(C)C(=O)OCCC[Si](OC)(OC)OC
inactive: [1] | [2] | [3] | [4] | [5] | [6] | [7] | [8] | [9] | [10] | [11] | [12] | [13]

CC#C[C@]1(O)CC[C@H]2[C@@H]3CCC4=CC(=O)CCC4=C3[C@@H](c3ccc(N(C)C)cc3)C[C@@]21C
inactive: [1] | [2] | [3] | [4] | [5] | [7] | [8] | [10] | [14] | [15] | [17] | [19]
active: [6] 30.6 µM and 26.6 µM | [11] 27.3 µM and 26.6 µM | [16] 22 µM | [18] 21.1 µM

CCC(=O)O
inactive: [1] | [2] | [3] | [4] | [5] | [6] | [7] | [8] | [9] | [10] | [14] | [11] | [13]

CC1(C)O[C@@H]2C[C@H]3[C@@H]4C[C@H](F)C5=CC(=O)CC[C@]5(C)[C@H]4[C@@H](O)C[C@]3(C)[C@]2(C(=O)CO)O1
inactive: [1] | [2] | [3] | [4] | [5] | [6] | [7] | [8] | [9] | [10] | [11] | [12] | [13]

C=C(C)C(=O)OCCCCCCCCCCCC
inactive: [1] | [2] | [3] | [4] | [5] | [6] | [7] | [8] | [9] | [10] | [14] | [11] | [12] | [13]

Nc1cc(-c2ccncc2)c[nH]c1=O
inactive: [1] | [2] | [3] | [4] | [5] | [6] | [7] | [8] | [9] | [10] | [11] | [12] | [13]

O=C1CCCCC1
inactive: [1] | [2] | [3] | [4] | [5] | [6] | [7] | [8] | [9] | [10] | [14] | [13]

Clc1ccc(Cl)c(Cl)c1Cl
inactive: [1] | [2] | [3] | [4] | [5] | [6] | [7] | [8] | [10] | [14] | [13]

O=C(O)c1ccc([N+](=O)[O-])cc1
inactive: [1] | [2] | [3] | [4] | [5] | [6] | [7] | [8] | [9] | [10] | [13]

Cc1cc(Cc2ccc(N)c(C)c2)ccc1N
inactive: [1] | [2] | [3] | [4] | [5] | [6] | [7] | [8] | [10] | [14] | [11] | [12] | [13]

O=S(=O)(O)CCS
inactive: [1] | [2] | [3] | [4] | [5] | [6] | [7] | [8] | [9] | [10] | [13]

CCCCOCCOCCOC(=O)CCCCC(=O)OCCOCCOCCCC
inactive: [1] | [2] | [3] | [4] | [5] | [6] | [7] | [8] | [9] | [10] | [11] | [12] | [13]

CNC[C@H](O)[C@@H](O)[C@H](O)[C@H](O)CO
inactive: [1] | [2] | [3] | [4] | [5] | [6] | [7] | [8] | [9] | [10] | [14] | [11] | [12] | [13]

c1ccc2ccccc2c1
inactive: [1] | [2] | [3] | [4] | [5] | [6] | [7] | [8] | [10] | [14] | [11] | [12] | [13]

CC(C)Cc1ccccc1
inactive: [1] | [2] | [3] | [4] | [5] | [6] | [7] | [8] | [9] | [10] | [11] | [12] | [13]

OCCOCCOCCOCCO
inactive: [1] | [2] | [3] | [4] | [5] | [6] | [7] | [8] | [9] | [10] | [14] | [13]

Nc1nc2ncc(CNc3ccc(C(=O)N[C@@H](CCC(=O)O)C(=O)O)cc3)nc2c(=O)[nH]1
inactive: [1] | [2] | [3] | [4] | [5] | [6] | [7] | [8] | [9] | [10] | [11] | [12] | [13]

CCOC(=O)C1OC1c1ccccc1 (centres undefined)
inactive: [1] | [2] | [3] | [4] | [5] | [6] | [7] | [8] | [9] | [10] | [11] | [12] | [13]

OC[C@@H](O)[C@H](O)[C@H](O)[C@@H](O)CO
inactive: [1] | [2] | [3] | [4] | [5] | [6] | [7] | [8] | [9] | [10] | [11] | [12] | [13]
